Among all 320,000 compounds or so, about 480 (0.15%) were called active. Another 1% or so got no clear call; they are omitted. This is one part of a sample in which actives are shown more often than they occur. A number with no mark means an inactive call. Cut-off read from the data, not from the text of the source: active = inhibition above about 26% (passing the limit was not always enough); inconclusive = no clear call, values can overlap the other calls.
Molecular target: Histone deacetylase 3 (Homo sapiens) (UniProt O15379)
Assay: inhibition of human HDAC3 enzyme activity – biochemical, fluorescence, cell-free homogeneous, primary screen (AID 2718)
Settings: recombinant HDAC3, fluorogenic peptide/trypsin coupled, at 8.3 µM, hits give high values

Histone deacetylase 3 (Homo sapiens), sequence (O15379 whole entry, looked up): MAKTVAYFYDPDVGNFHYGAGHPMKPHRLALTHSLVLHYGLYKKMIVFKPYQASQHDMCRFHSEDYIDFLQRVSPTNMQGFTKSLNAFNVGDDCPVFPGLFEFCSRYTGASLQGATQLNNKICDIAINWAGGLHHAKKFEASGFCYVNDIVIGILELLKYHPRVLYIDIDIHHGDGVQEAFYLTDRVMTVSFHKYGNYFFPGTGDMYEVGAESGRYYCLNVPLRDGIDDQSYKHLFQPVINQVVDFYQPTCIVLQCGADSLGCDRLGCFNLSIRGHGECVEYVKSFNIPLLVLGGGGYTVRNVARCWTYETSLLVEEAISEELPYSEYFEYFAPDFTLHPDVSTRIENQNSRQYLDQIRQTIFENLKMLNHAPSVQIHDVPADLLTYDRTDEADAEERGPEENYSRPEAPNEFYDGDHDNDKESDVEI

**Q.** Which inhibition does the source give for `COc1ccc(-c2n[nH]c(C)c2-c2ccccc2OC)c(O)c1` here?
**A.** Its inhibition is -1.09%.

**Q.** For `O=C(O)C1C2C=CC(O2)C1C(=O)NCCc1cccc(Cl)c1` (configuration not stated), which inhibition is on record?
**A.** The inhibition was -6.57%.

**Q.** Which inhibition does the source give for `O=C(Cn1cnc2c(OCc3ccccc3)ncnc21)NCCCn1ccnc1` here?
**A.** The inhibition was -4.2%.

**Q.** For `CN1C(=O)[C@H]2[C@@H](/C=C/c3ccccc3)N3C(=O)CN(Cc4ccc(-c5ccccc5)cc4)C(=O)[C@@]3(C)[C@H]2C1=O`, which inhibition is on record?
**A.** Its inhibition is 6.83%.

**Q.** How did the inhibition turn out when `COc1ccc(-c2c(-c3cc(OC)cc(OC)c3)n(C)c3ccc(-c4ccn[nH]4)cc23)cc1` was run?
**A.** Its inhibition is -1.8%.

**Q.** `C=C(C)COc1ccc(-c2ncncc2-c2ccc(OC)cc2)c(O)c1` was tested. Which inhibition did it give?
**A.** Its inhibition is 4.53%.

**Q.** How did the inhibition turn out when `CC(OC(=O)c1cc2ccccc2[nH]1)C(=O)N(C)c1ccccc1` (configuration not stated) was run?
**A.** Its inhibition is -8.32%.

**Q.** For `O=C(NCc1ccc2c(c1)OCO2)c1c(-c2ccsc2)sc2ccccc12`, which inhibition is on record?
**A.** The inhibition was 4.88%.

**Q.** How did the inhibition turn out when `CNS(=O)(=O)c1cccc(C(=O)OCC(=O)N2c3ccccc3NC(=O)C2(C)C)c1` was run?
**A.** The inhibition was 4.33%.

**Q.** `C=C(C)COc1ccc(-c2n[nH]c(C)c2-c2ccccc2)c(O)c1` was tested. Which inhibition did it give?
**A.** Its inhibition is 28.9% (active).

**Q.** Which inhibition does the source give for `CC1(c2ccccc2)NC(=O)N(CC(=O)N2CC(=O)Nc3ccccc32)C1=O` (configuration not stated) here?
**A.** The inhibition was -0.182%.

**Q.** `COc1ccccc1C(=O)OCC(=O)Nc1cccc(S(=O)(=O)NC2=NCCCCC2)c1` was tested. Which inhibition did it give?
**A.** Its inhibition is -6.85%.

**Q.** For `C#CCOCCOCCOCCNc1nc(N2CCN(C(=O)CCCCCCCCCCNC(=O)[C@H]([C@@H](C)CC)n3cc(CCCCN=C(N)N)nn3)CC2)nc(N2CCN(C(=O)CCCCCCCCCCNC(=O)[C@H](CO)n3cc(CCCSC)nn3)CC2)n1`, which inhibition is on record?
**A.** The inhibition was 65% (active).

**Q.** `COc1ccc(CCNC(=O)CN2C(=O)COc3ccc(S(=O)(=O)N4CCCC4)cc32)cc1OC` was tested. Which inhibition did it give?
**A.** The inhibition was -4.05%.

**Q.** Which inhibition does the source give for `Cc1ccc(S(=O)(=O)N2CCN(C(=O)CN3C(=O)NC(C)(c4ccc(Cl)cc4)C3=O)CC2)c(C)c1` (configuration not stated) here?
**A.** The inhibition was -0.669%.

**Q.** With `CCOC(=O)C1(Cc2cccc(OC)c2)CCN(Cc2csc(C(C)=O)c2)CC1` as the compound, how does the inhibition read?
**A.** Its inhibition is 0.985%.

**Q.** For `CCN(CC)CCN(C(=O)c1cccc([N+](=O)[O-])c1)c1nc2ccc(OC)cc2s1`, which inhibition is on record?
**A.** Its inhibition is -1.73%.

**Q.** With `Cc1ccc(C(=O)N2CCC(n3nccc3NC(=O)Nc3cccc(F)c3)CC2)cn1` as the compound, how does the inhibition read?
**A.** Its inhibition is 4.68%.

**Q.** For `COc1ccc(NC(=O)N(C)C[C@H]2Oc3ccc(NC(=O)C4CC4)cc3C(=O)N([C@H](C)CO)C[C@@H]2C)cc1`, which inhibition is on record?
**A.** The inhibition was 2.07%.

**Q.** With `CCCCN(C(=O)C1CCC1)c1c(N)n(Cc2ccccc2)c(=O)[nH]c1=O` as the compound, how does the inhibition read?
**A.** The inhibition was -3.39%.

**Q.** How did the inhibition turn out when `COCC(C)n1c(SCC(=O)NC2CCCCC2C)nc2ccccc2c1=O` (configuration not stated) was run?
**A.** Its inhibition is 0.838%.

**Q.** With `CCCN(CC1CC1)C(=O)COC(=O)c1ccc(C)cc1O` as the compound, how does the inhibition read?
**A.** The inhibition was -5.26%.

**Q.** `CCCc1cc(=O)[nH]c(SCC(=O)Nc2ccc(S(=O)(=O)N3CCCC3)cc2)n1` was tested. Which inhibition did it give?
**A.** The inhibition was 4.11%.

**Q.** With `CCN1N=C(c2ccccc2)CCC1=O` as the compound, how does the inhibition read?
**A.** Its inhibition is -1.92%.

**Q.** Which inhibition does the source give for `O=C(Nc1nnc(-c2ccccc2)o1)c1cccc(S(=O)(=O)N2CCOCC2)c1` here?
**A.** The inhibition was -1.1%.

**Q.** With `COc1cc(Cl)c(C)cc1NC(=O)CSc1nnc(CN2CCCC2)o1` as the compound, how does the inhibition read?
**A.** The inhibition was -2.25%.

**Q.** For `C=CC[C@H](CC(=O)N(CCO)Cc1ccccc1)C(=O)N[C@@H](COC(=O)[C@@H](CC=C)Cc1ccc(F)cc1)Cc1ccccc1`, which inhibition is on record?
**A.** The inhibition was 40.9% (active).

**Q.** `COc1ccccc1-n1nnnc1SCC(=O)NC(=O)Cc1ccccc1` was tested. Which inhibition did it give?
**A.** The inhibition was -1.86%.

**Q.** Which inhibition does the source give for `O=C(OCC(=O)N1CCCCCC1)c1ccc(Cl)nc1` here?
**A.** Its inhibition is 0.75%.

**Q.** With `Cc1ccc(C(=O)NNC(=O)CSc2nnc3ccccn23)cc1` as the compound, how does the inhibition read?
**A.** The inhibition was -19.4%.

**Q.** For `O=C(OCC(=O)N1CCCCC1)c1ccc(OC(F)(F)F)cc1`, which inhibition is on record?
**A.** Its inhibition is -7.06%.

**Q.** Which inhibition does the source give for `Cc1cccc(NC(=O)c2ccc(S(=O)(=O)N(C)c3ccccc3)cc2)n1` here?
**A.** Its inhibition is 2.21%.

**Q.** With `O=C(COC(=O)c1cccnc1Cl)NC12CC3CC(CC(C3)C1)C2` as the compound, how does the inhibition read?
**A.** The inhibition was -0.423%.

**Q.** `Cc1ccc(/C=N/NC(=O)C(NC(=O)c2ccccc2)c2n[nH]c(=O)c3ccccc23)cc1` (configuration not stated) was tested. Which inhibition did it give?
**A.** Its inhibition is 15%.

**Q.** `COc1ccccc1-c1sc2ccccc2c1C#CC1(O)CCCCC1` was tested. Which inhibition did it give?
**A.** Its inhibition is 14.4%.

**Q.** `COc1cc(OC)cc(-c2c(C#Cc3ccsc3)c3cc(-c4ccc(SC)cc4)ccc3n2C)c1` was tested. Which inhibition did it give?
**A.** Its inhibition is -8.45%.

**Q.** How did the inhibition turn out when `O=C1CCCC(O)=C1N=Nc1ccc2ncsc2c1` was run?
**A.** Its inhibition is -0.0778%.

**Q.** With `CC(=O)c1nn(-c2ccc(C)cc2)cc1C(=O)c1cccc(Br)c1` as the compound, how does the inhibition read?
**A.** The inhibition was 7.63%.

**Q.** `Cc1ccc(-c2nn(-c3ccccc3)cc2/C=C2\SC(=S)N(CCCCCC(=O)O)C2=O)o1` was tested. Which inhibition did it give?
**A.** The inhibition was 31.7% (active).

**Q.** For `CC(C)(C)NC(=O)NC(=O)COC(=O)C1c2ccccc2Oc2ccccc21`, which inhibition is on record?
**A.** Its inhibition is -4.96%.

**Q.** `O=C(CN1CCN(C(=S)NC2CCCC2)CC1)Nc1ccc(Oc2ccccc2)cc1` was tested. Which inhibition did it give?
**A.** Its inhibition is -5.51%.

**Q.** For `O=C(Nc1cc(S(=O)(=O)N2CCCCC2)ccc1Cl)C1COc2ccccc2O1` (configuration not stated), which inhibition is on record?
**A.** The inhibition was -0.0794%.

**Q.** `COc1ccc(CC(NC(C)=O)C(=O)N2CCN(C(=O)Nc3cccc(Cl)c3)CC2)cc1OC` (configuration not stated) was tested. Which inhibition did it give?
**A.** The inhibition was 1.26%.

**Q.** For `CN(C(=O)c1cccc(NC(=O)C2CCN(C(=O)OC(C)(C)C)CC2)c1)C1CCC1`, which inhibition is on record?
**A.** The inhibition was -2.89%.

**Q.** With `CCOc1cc(C(C(=O)NCC2CCCO2)N(C(=O)Cn2nnc3ccccc32)c2cccc(OC)c2)ccc1O` (configuration not stated) as the compound, how does the inhibition read?
**A.** The inhibition was -5.33%.

**Q.** With `CCNC(=S)N(CCN(CC)CC)Cc1cc2cc3c(cc2[nH]c1=O)OCCO3` as the compound, how does the inhibition read?
**A.** The inhibition was -18.5%.

**Q.** `O=C(Nc1ccccc1F)c1ccc(S(=O)(=O)N2CCCCCC2)cc1` was tested. Which inhibition did it give?
**A.** Its inhibition is 7.14%.

**Q.** How did the inhibition turn out when `CCOC(=O)c1ccc(N2C(=O)CC(N(C)Cc3ccccc3)C2=O)cc1` (configuration not stated) was run?
**A.** The inhibition was -1.1%.

**Q.** For `O=C(NCc1ccccc1)C1=C[C@@H](c2ccc(C(F)(F)F)cc2)C[C@@H](OCc2ccc(CO)cc2)O1`, which inhibition is on record?
**A.** The inhibition was 21.1%.

**Q.** `Cc1[nH]c2ccccc2c1SCC(=O)Nc1nccs1` was tested. Which inhibition did it give?
**A.** The inhibition was -0.0176%.

**Q.** `Cc1c(CCO)c(=O)[nH]n1C(=O)c1c(F)cccc1F` was tested. Which inhibition did it give?
**A.** Its inhibition is -6.64%.

**Q.** With `COc1ccc(NC(=O)CNC(=O)Cn2ccc3ccccc3c2=O)c(OC)c1` as the compound, how does the inhibition read?
**A.** The inhibition was -0.211%.

**Q.** Which inhibition does the source give for `Cn1c(NC(=O)c2ccccc2)nc2ccccc21` here?
**A.** The inhibition was 9.99%.

**Q.** For `Cc1ccc(NC(=O)CN(C)C(=O)c2ccc(Cl)c(S(=O)(=O)NCc3ccco3)c2)cc1`, which inhibition is on record?
**A.** The inhibition was 1.2%.

**Q.** With `CN(CC(=O)NCCc1ccc(S(N)(=O)=O)cc1)CC(=O)Nc1ccc(Cl)cc1` as the compound, how does the inhibition read?
**A.** Its inhibition is 2.8%.

**Q.** Which inhibition does the source give for `Cc1ccc(-c2nc(-c3cccnc3)sc2CC(=O)Nc2ccc(C)c(Cl)c2)cc1` here?
**A.** The inhibition was 6.66%.

**Q.** With `O=C(Nc1cc(S(=O)(=O)Nc2ccc(Cl)cc2)ccc1O)c1ccc(F)cc1F` as the compound, how does the inhibition read?
**A.** Its inhibition is 8.91%.

From PubChem BioAssay AID2718 (Broad Institute, 2010)
